Data taken from PubChem BioAssay AID485364 (National Center for Advancing Translational Sciences (NCATS), 2010).
Out of some 360,000 compounds screened, about 11,000 (3.1%) were called active. Another 4% or so got no clear call; they are omitted. Calls follow the shape of the dose curve; as a rule, active = well fitted inhibition curve with a large enough effect; inconclusive = small, poorly fitted or top-dose-only effect; inactive = no such curve, though single readings can be large or run the other way. What follows is part of a selection rich in actives, with near analogues and random picks from the rest. Entries that show only a call come without a potency.
Also: nearly all actives have a fitted effect of over 60% in size.
Potency is read from the fitted curve at half-maximal effect.

Each compound was assayed against Schistosoma mansoni thioredoxin glutathione reductase (TGR) (UniProt Q962Y6) (assay: qHTS Assay for the Inhibitors of Schistosoma Mansoni Peroxiredoxins). Conditions: purified TGR, DTNB reduction, TNB absorbance 405 nm; series mostly up to 114 µM.
In short: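 Kinetic colorimetric format: TGR-catalysed, NADPH-driven DTNB reduction monitored via TNB absorbance. Enzyme dispensed at 20 nM; compound exposure 15 min at room temperature before reaction start.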
With `O=C(OCC#CCSc1nnc(-c2ccncc2)o1)c1sc2ccccc2c1Cl` the Potency was “inactive”. With `Cc1cccc(-n2ccnc2SCC(=O)Nc2cccc3ccccc23)c1C` the Potency was “inactive”. `Cc1c(CNC(C)c2ccccc2)c(C(=O)O)c(C)n1Cc1c(F)cccc1Cl` (stereo unspecified) was tested, and the Potency was “inactive”. For `O=C1[C@@H]2C(Cc3ccc(O)cc3)NC3(C(=O)Nc4ccc(F)cc43)[C@@H]2C(=O)N1c1ccc(F)cc1` (stereo partly specified), the Potency was “inactive”. `CCn1c(NC(=O)c2ccccc2)c(-c2cccs2)c(=O)c2ccccc21` was tested, and the Potency was “inactive”. In the case of `CCc1ccc(NC(=O)c2cnc3c(-c4ccccc4)c(C)nn3c2C)cc1`, the Potency is reported as “inactive”. `CCOC(=O)c1cc(-c2ccc(OC)c(S(=O)(=O)Nc3ccc(OC)cc3OC)c2)on1` was tested, and the Potency was “inactive”. `C/C(CCC(=O)OC[C@H]1O[C@H](C#Cc2ccccc2)C=C[C@@H]1Oc1ccc(C)cc1)=N\OC[C@@H](O)[C@H]1O[C@@H]2OC(C)(C)O[C@@H]2[C@H]1O` was tested, and the Potency was 2.51 µM (active). For `O=C(C1CCC(Cn2c(=O)c3sccc3n(Cc3ccccc3F)c2=O)CC1)N1CCCCC1` (stereo unspecified), the Potency was “inactive”. For `Cc1onc(-c2ccc(F)cc2F)c1C(=O)Nc1cccc(C(F)(F)F)c1`, the Potency was “inactive”. `O=C(NCc1ccco1)c1nc2ncccn2n1` was tested, and the Potency was “inactive”. For `O=C(CC(n1cncn1)C(Cl)(Cl)Cl)c1ccc([N+](=O)[O-])cc1` (stereo unspecified), the Potency was 0.282 µM (active). `Cc1ccc(C(=O)CC2(O)C(=O)N(CCc3ccccc3)c3ccc(Br)cc32)cc1` (stereo unspecified) was tested, and the Potency was “inactive”. For `CC(=O)c1ccc(S(=O)(=O)Nc2ccc(C(=O)NCC(c3ccccc3)N(C)C)cc2)cc1` (stereo unspecified), the Potency was 14.1 µM (active). In the case of `CC(C)c1ccc(NC(=O)Cn2c3ncccc3c(=O)n2-c2ccccc2)cc1`, the Potency is reported as “inactive”. For `Cc1nnc(N2CCC(C(=O)Nc3ccc(F)cc3)CC2)c2nn(-c3ccc(Cl)cc3)c(C)c12`, the Potency was “inactive”. With `COc1ccc(CCN2C(=O)N(c3cccc(OC)c3)C(=O)C2CC(=O)Nc2ccccc2)cc1` (stereo unspecified) the Potency was “inactive”. `Cc1nc2sc(C)c(C)n2c(=O)c1S(=O)(=O)NCCc1ccc(Cl)cc1` was tested, and the Potency was “inactive”. In the case of `COc1ccccc1C(=O)NN1C(=O)C2C3C=CC(O3)C2C1=O` (stereo unspecified), the Potency is reported as 17.8 µM (active). For `O=c1[nH]c(CSc2ncc(-c3ccc(F)cc3)n2Cc2ccco2)nc2ccccc12`, the Potency was “inactive”. For `COc1ccc(C(=O)C2CN(C)CC2C(=O)c2ccc(OC)cc2)cc1` (stereo unspecified), the Potency was “inactive”. For `Cc1cccc(NC(=O)c2ccc3nc(C(C)C)oc3c2)c1C`, the Potency was “inactive”. `Cc1ccc(N(C)C(=O)C2CCN(S(=O)(=O)c3ccc4c(c3)CCCN4C(=O)C3CCC3)CC2)cc1` was tested, and the Potency was “inactive”. `S=C(NCc1ccc2c(c1)OCO2)NCc1ccco1` was tested, and the Potency was 35.5 µM (active). With `CN(CC(=O)Nc1cccc(C(F)(F)F)c1)S(=O)(=O)c1cccs1` the Potency was “inactive”. With `O=C(/C=C/c1ccccc1)Nc1cc(-c2nc3cc(Cl)ccc3o2)ccc1Cl` the Potency was “inactive”. With `Cc1nn(C)c2c1c(C(F)(F)F)cc(=O)n2C(C)C(=O)NCc1ccc(Cl)cc1` (stereo unspecified) the Potency was “inactive”. For `CCCC(NC(=O)c1ccco1)c1nc2ccccc2[nH]1` (stereo unspecified), the Potency was “inactive”. For `COc1ccccc1/C=C/C(=O)NC1CC2CCC1C2` (stereo unspecified), the Potency was “inactive”. With `CCOC(=O)N1CCN(CC(=O)c2ccc3c(c2)CCN3)CC1` the Potency was “inactive”. For `CCOc1ccc(NC(=O)CCc2c(C)nn(-c3ccc(N4CCCC4)nn3)c2C)cc1`, the Potency was “inactive”. In the case of `Cc1cc(C)c2c(n1)nn1c(-n3ccnc3)cc(C)nc21`, the Potency is reported as 35.5 µM (active). With `COc1ccc(S(=O)(=O)N2CCC(C(=O)N3CCOCC3)CC2)cc1OC` the Potency was 79.4 µM (active). In the case of `CC(C)c1ccc(NS(=O)(=O)c2ccc3[nH]cc(C(=O)NC4CCCC4)c(=O)c3c2)cc1`, the Potency is reported as “inactive”. In the case of `Cc1ccc(N=C2NC(=O)/C(=C/C=C/c3ccco3)S2)cc1C`, the Potency is reported as 44.7 µM (active). With `CC(C)c1ccc(S(=O)(=O)N2CCN(C(C)C(=O)NC3CCCC3)CC2)cc1` (stereo unspecified) the Potency was “inactive”. In the case of `CCc1ccc(C(=O)CC2(O)C(=O)N(CCc3ccccc3)c3ccc(Br)cc32)cc1` (stereo unspecified), the Potency is reported as “inactive”. For `Cc1cc(C)cc(OCC(=O)Nc2nc(-c3ccc(F)cc3)ns2)c1`, the Potency was “inactive”. In the case of `CSc1ccc(NC(=O)Cn2nnnc2-c2ccccc2F)cc1`, the Potency is reported as “inactive”. In the case of `O=C(C1CCCO1)N1CCC(c2nc3ccccc3[nH]2)CC1` (stereo unspecified), the Potency is reported as “inactive”. With `COc1cc(/C=N/NC(=S)Nc2cccnc2)cc(OC)c1O` the Potency was “inactive”. In the case of `CCN(CC)S(=O)(=O)c1ccc2c(c1)nc(CN(C)C(=O)Nc1ccc(Cl)cc1)n2C`, the Potency is reported as “inactive”. With `CCOc1ccc(CN2CCN(Cc3c[nH]c4ccccc34)CC2)cc1` the Potency was “inactive”. With `CCOC(=O)c1c(C)n(S(=O)(=O)c2ccc(C)cc2C)c2ccc(NS(=O)(=O)c3ccc(C)cc3C)cc12` the Potency was “inactive”. For `O=C(OCCN1C(=O)c2ccccc2C1=O)Oc1ccccc1`, the Potency was “inactive”. With `Cc1noc(/C=C/c2ccco2)c1S(=O)(=O)N1CCC(C(=O)N2CCc3ccccc32)CC1` the Potency was 44.7 µM (active). `O=C(CS(=O)(=O)c1ccccc1)Nc1ccc(S(=O)(=O)Nc2ccccn2)cc1` was tested, and the Potency was “inactive”. In the case of `Cc1ccc2nc(SCC(=O)N3CCN(c4ccccc4)CC3)nc(=O)n2c1`, the Potency is reported as 50.1 µM (active). For `Cc1ccc(/C=C(\C#N)C(=O)Nc2cccc3ncccc23)o1`, the Potency was 20 µM (active). In the case of `O=C(Nc1ccc(F)cc1)C1CCN(C(=O)c2ccc([N+](=O)[O-])cc2)CC1`, the Potency is reported as “inactive”. `CC(C)(C)OC(=O)N1CCC(c2c(C(=O)N3CCN(c4cccc(Cl)c4)CC3)cnn2-c2cccc(Cl)c2)CC1` was tested, and the Potency was “inactive”. In the case of `CC(C)(C)c1ccc(S(=O)(=O)Nc2ccc(O)c(Sc3nc4ccccc4s3)c2)cc1`, the Potency is reported as “inactive”. `Cc1c(-c2ccccc2)cn2c1-c1ccc(C)n1CC2` was tested, and the Potency was 35.5 µM (active). For `FC(F)(F)c1cc(Nc2nc3ccccc3c3nncn23)ccc1Cl`, the Potency was “inactive”. In the case of `Cc1ccc(S(=O)(=O)N2CCC(C(=O)OCC(=O)N3CC(=O)Nc4ccccc43)CC2)cc1`, the Potency is reported as “inactive”. For `COc1ccccc1N(C(=O)Cn1nnc2ccccc21)C(C(=O)NCc1ccco1)c1ccc(C)o1` (stereo unspecified), the Potency was 44.7 µM (active). `CCOC(=O)c1cc(NC(=O)c2ccc(F)cc2)c(=O)n2c1oc1ccccc12` was tested, and the Potency was “inactive”. For `COc1ccc(N2CCN(S(=O)(=O)c3ccc4c(c3)NC(=O)C(C)C(=O)N4)CC2)cc1` (stereo unspecified), the Potency was “inactive”. With `Cc1ccc(CCNC(=O)C2CCN(c3nnc(-n4cccc4CNc4ccc(C)cc4)s3)CC2)cc1` the Potency was “inactive”. `O=C(NN1C(=O)C2C3C=CC(C3)C2C1=O)c1ccco1` (stereo unspecified) was tested, and the Potency was “inactive”. `Cc1cc(NC(=O)C2CCC(CNS(=O)(=O)c3ccc(Br)s3)CC2)ccc1Br` (stereo unspecified) was tested, and the Potency was “inactive”.
